Experimental data published in PubChem BioAssay (NCATS).
Results filed as inconclusive are left out. A call without a number means that no potency is given here. Activity calls are given as the source filed them. Calls follow the shape of the full dose curve; tested in HEK293 reporter line.

Assay: qHTS for Inhibitors of the Functional Ribonucleoprotein Complex (vRNP) of Lassa (LASV) Arenavirus: LASV Primary Screen - GLuc reporter signal (AID 1347082); also: nearly all actives have a fitted effect of over 60% in size
Details: LASV minigenome vRNP, Gaussia luciferase reporter; series mostly up to 57.5 µM
Potency is read from the fitted curve at half-maximal effect.

Question: For `CC(=O)N[C@@H](Cc1ccc(O)cc1)C(=O)O`, which Potency is on record?
Answer: Its Potency is “inactive”.

Question: With `Nc1ccc(S(=O)(=O)Nc2ccccc2)cc1` as the compound, how does the Potency read?
Answer: The Potency was “inactive”.

Question: Which Potency does the source give for `CC1=C(CO)C(=O)O[C@@H]([C@@H](C)[C@H]2CC[C@H]3[C@@H]4C[C@H]5O[C@]56[C@@H](O)C=CC(=O)[C@]6(C)[C@@H]4CC[C@]23C)C1` here?
Answer: The Potency was 0.863 µM (active).

Question: With `O=C1C(CCC(O)c2ccc(F)cc2)C(c2ccc(O)cc2)N1c1ccc(F)cc1` (stereo unspecified) as the compound, how does the Potency read?
Answer: The Potency was “inactive”.

Question: For `CCOP(=O)(NC(C)C)Oc1ccc(SC)c(C)c1` (stereo unspecified), which Potency is on record?
Answer: Its Potency is “inactive”.

Question: With `O=c1cc(N2CCOCC2)oc2c(-c3cccc4c3sc3ccccc34)cccc12` as the compound, how does the Potency read?
Answer: The Potency was “inactive”.

Question: Which Potency does the source give for `COc1ccc2c(c1)CC[C@@H](CN(C)CC(=O)O)[C@H]2c1ccccc1` here?
Answer: The Potency was “inactive”.

Question: Which Potency does the source give for `CCn1c(-c2nonc2N)nc2cnc(Oc3cccc(NC(=O)c4ccc(OCCN5CCOCC5)cc4)c3)cc21` here?
Answer: Its Potency is 15.3 µM (active).

Question: For `CS(=O)(=O)Oc1ccc2c(NC(N)=O)c(C(=O)c3ccc(Cl)cc3Cl)oc2c1`, which Potency is on record?
Answer: The Potency was “inactive”.

Question: With `COc1cc2nccc(Oc3ccc(NC(=O)Nc4cc(C)on4)c(Cl)c3)c2cc1OC` as the compound, how does the Potency read?
Answer: Its Potency is 34.3 µM (active).

Question: For `CCCCCCCCCCCCCC(=O)OC(C)C`, which Potency is on record?
Answer: Its Potency is “inactive”.

Question: With `Nc1cccc2c(N)cccc12` as the compound, how does the Potency read?
Answer: Its Potency is “inactive”.

Question: For `N#Cc1ccc(COC[C@H]2O[C@@H](n3c(NCc4ccc(Cl)c(Cl)c4)nc4c(N)ncnc43)[C@@H](O)[C@@H]2O)cc1`, which Potency is on record?
Answer: Its Potency is “inactive”.

Question: Which Potency does the source give for `CCCn1c(=O)c2[nH]c(C34CC5CC3C[C@@H](C5)C4)nc2n(CCC)c1=O` here?
Answer: Its Potency is “inactive”.

Question: Which Potency does the source give for `CC(C)CCCC(C)CCCC(C)CCCCC(C)CCCC(C)CCCC(C)C` (stereo unspecified) here?
Answer: Its Potency is “inactive”.

Question: Which Potency does the source give for `O=C(Nc1cccnc1)N1CCC(Cc2cccc(Oc3ccc(C(F)(F)F)cn3)c2)CC1` here?
Answer: The Potency was 21.7 µM (active).
